Reference: PubChem BioAssay
Calls of active or inactive are those of the source.

Experiment: splicing luciferase reporter signal modulators, primary screen, spliceosome inhibition project, cell-based, HEK293, splice +/- reporter (AID 1101);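 further: HEK293 cells carrying a splicing-competent luciferase reporter gene; test concentration not given here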
Details: luminescence, 24 h, higher = more signal, called active from +8 up or from −8 down

z-score, inactive:
C=C[C@@H](O)[C@H]1CC(c2ccccc2)=NO1 0.147
COC(=O)[C@]1(Cc2ccccc2CN=[N+]=[N-])N=C(c2ccc(OCCCO)cc2)O[C@@H]1c1ccccc1CN=[N+]=[N-] -0.613
O=C1C2C=CC(C(O)c3cccc4ccccc34)N(Nc3ccccc3)C2C(=O)N1c1ccccc1 (configuration not stated) -0.272
O=C(O)[C@@]1(Cc2ccccc2)COC(c2ccc(OCCCO)cc2)=N1 0.483
O=C1c2ccccc2[C@](Cc2ccccc2I)(C(=O)NC2CC2)[C@H](c2ccc(CO)cc2)N1Cc1ccccc1Cl 0.119
O=C(NCc1ccccc1)[C@]1(Cc2ccccc2)N=C(c2ccc(OCCCO)cc2)O[C@@H]1c1ccccc1 -0.0706
COCCCNC(=O)[C@@H]1c2ccccc2C(=O)N(Cc2cc(F)cc(C(F)(F)F)c2)[C@H]1c1ccc(CO)cc1 -0.0265
COC(=O)[C@@]1(Cc2ccc(OC)cc2)[C@H]2c3cc(C(=O)N4CCCC4)n(CCF)c3C[C@H]2CN1C(=O)c1ccccc1 -2.55
Cc1ccc(C(C)CC(O)C2C=CC3C(=O)N(Cc4ccccc4)C(=O)C3N2n2cnnc2)o1 (configuration not stated) -0.665
CN1C(=O)C2C=CC(C(O)c3cccc4ccccc34)N(NC(=O)OC(C)(C)C)C2C1=O (configuration not stated) 2.35
O=C1N(Cc2ccccc2)c2ccccc2[C@H]2OC(c3ccc(OCCCO)cc3)=N[C@@]12CCS(=O)(=O)c1ccccc1 0.212
COC(=O)[C@@]1(Cc2ccccc2)[C@H]2c3cc(C(=O)N4CCCC4)n(Cc4ccccc4)c3C[C@H]2CN1C(=O)c1ccccc1 -2.8
CCOC(=O)C[C@H]1[C@H](OC(=O)c2ccccc2-c2ccccc2)[C@@H](NC(=O)c2ccccc2)c2cc(OCCCO)ccc2N1C(=O)Cc1ccc(OC)cc1 -0.269
COc1ccccc1CN1C(=O)c2ccccc2[C@@H](C(=O)NCC(C)C)[C@@H]1c1ccc(CO)cc1 -0.8
COC(=O)C(CC#Cc1ccc2c(c1)[C@]1(C(=O)N2)[C@H](c2ccc(O)cc2)N2[C@H](c3ccccc3)[C@H](c3ccccc3)OC(=O)[C@H]2[C@@H]1C(N)=O)C(=O)OC -0.192
CCCC[C@@H](O)C1=C(COc2ccccc2)Cn2c(=O)n(-c3ccccc3)c(=O)n2[C@H]1CO -2.11
NC(=O)[C@H]1[C@@H]2C(=O)O[C@@H](c3ccccc3)[C@@H](c3ccccc3)N2[C@@H](c2ccc(O)cc2)[C@]12C(=O)Nc1ccc(C#CC3(O)CCCCCC3)cc12 -1.32
CCCN1C(=O)[C@@]2(Cc3ccccc3)N=C(c3ccc(OCCCO)cc3)O[C@H]2c2ccccc21 -0.872
COC(=O)[C@@]1(Cc2ccc(OC)cc2)[C@H]2c3cc(C(=O)N4CCCC4)n(CCc4ccc(O)c(OC)c4)c3C[C@H]2CN1C(=O)c1ccccc1 -0.928
COCCOC(=O)N1C(=O)[C@@]2(c3cc(C#Cc4ccc(OC)cc4)ccc31)[C@H](C(=O)N1CCc3cc(OC)c(OC)cc3C1)[C@H]1C(=O)O[C@H](c3ccccc3)[C@H](c3ccccc3)N1[C@@H]2c1ccc(OCCO)cc1 -0.32
C[N+](C)(C)CCCCCCNC(=O)[C@@H]1C[C@@H]2C(=O)NCC(=O)N2[C@@H]1c1ccc(O)cc1 0.605
COCCCNC(=O)[C@]1(CCS(=O)(=O)c2ccccc2)N=C(c2ccc(OCCCO)cc2)O[C@@H]1c1ccccc1 -0.594
C[C@@]1([C@@H](NC(=O)c2cccs2)c2ccc(-c3ccccc3)cc2)C[C@H]1C1CCCCC1 -3.26
COc1cccc(C[C@H]2C[C@@H](CO[Si](C(C)C)(C(C)C)C(C)C)N3C(=O)[C@]4(C(C)=O)O[C@]23[C@H]2C(=O)N(C)C(=O)[C@H]24)c1 -1.29
[N-]=[N+]=Nc1ccccc1[C@@H]1OC(c2ccc(OCCCO)cc2)=N[C@]1(CCS(=O)(=O)c1ccccc1)C(=O)NCc1ccccc1 0.385
C=CC[C@@]1(C(=O)NCCN2CCOCC2)N=C(c2ccc(OCCCO)cc2)O[C@@H]1c1ccccc1 -0.161
COC(=O)C(CC#Cc1ccc2c(c1)[C@]1(C(=O)N2)[C@H](c2ccc(OCCO)cc2)N2[C@H](c3ccccc3)[C@H](c3ccccc3)OC(=O)[C@H]2[C@@H]1C(=O)O)C(=O)OC -0.609
